Reference: PubChem BioAssay (NCI)
Compounds without any hit were thinned out: in the full panel of roughly 83,000, 20% have a hit.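 Single-dose data. Exposure time 48 hours. Values below 10 considered active.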 Activity calls are given as the source filed them.

How the values were obtained:
Experiment in all cases: NCI-60 one-dose screen, 48 h (100 = growth as untreated, 0 = no growth, -100 = all killed)
Settings in all cases: 10 µM unless noted
SK-MEL-2 melanoma = tested on: SK-MEL-2 melanoma
EKVX NSCLC = tested on: EKVX NSCLC
SN12C renal = tested on: SN12C renal
UO-31 renal = tested on: UO-31 renal
TK-10 renal = tested on: TK-10 renal
ACHN renal = tested on: ACHN renal
CAKI-1 renal = tested on: CAKI-1 renal
A498 renal = tested on: A498 renal
CCRF-CEM leukemia = tested on: CCRF-CEM leukemia
MOLT-4 leukemia = tested on: MOLT-4 leukemia
SR leukemia = tested on: SR leukemia
RPMI-8226 leukemia = tested on: RPMI-8226 leukemia
OVCAR-8 ovarian = tested on: OVCAR-8 ovarian
OVCAR-4 ovarian = tested on: OVCAR-4 ovarian
SK-OV-3 ovarian = tested on: SK-OV-3 ovarian
IGROV1 ovarian = tested on: IGROV1 ovarian
OVCAR-3 ovarian = tested on: OVCAR-3 ovarian
HS 578T breast = tested on: HS 578T breast
NCI/ADR-RES ovarian = tested on: NCI/ADR-RES ovarian
OVCAR-5 ovarian = tested on: OVCAR-5 ovarian

Measured: growth

COc1ccc(Nc2ncccc2/C=C/C(=O)c2cc(OC)c(OC)c(OC)c2)cc1
inactive: EKVX NSCLC 60.8% | A498 renal 64.6% | OVCAR-4 ovarian 29% | SK-OV-3 ovarian 64.6% | HS 578T breast 37.8% | NCI/ADR-RES ovarian 14%
active: SK-MEL-2 melanoma -37.6% | SN12C renal -18.1% | UO-31 renal -79.6% | TK-10 renal -14.6% | ACHN renal -83.4% | CAKI-1 renal -23.6% | CCRF-CEM leukemia -10.4% | MOLT-4 leukemia -11.7% | SR leukemia -22.4% | RPMI-8226 leukemia -25.3% | OVCAR-8 ovarian -33.8% | IGROV1 ovarian -2.98% | OVCAR-3 ovarian -88.2%

O=C1/C(=C/c2ccccc2F)CN(C(=O)C(Cl)Cl)C/C1=C\c1ccccc1F
active: SK-MEL-2 melanoma -2.69% | EKVX NSCLC -8.07% | SN12C renal -79.9% | UO-31 renal -92% | TK-10 renal -39.7% | ACHN renal -100% | CAKI-1 renal -43.2% | A498 renal -62.5% | CCRF-CEM leukemia 1.7% | MOLT-4 leukemia -10.7% | SR leukemia -11.4% | RPMI-8226 leukemia -27.7% | OVCAR-8 ovarian 2.66% | IGROV1 ovarian -36.9% | OVCAR-3 ovarian -94% | HS 578T breast 4.55% | NCI/ADR-RES ovarian 5.18%
inactive: OVCAR-4 ovarian 14.9% | SK-OV-3 ovarian 32.4%

N=C(N)c1ccc(-c2ccc(-c3cc(Cl)cc(Cl)c3)s2)nc1
active: MOLT-4 leukemia 2.78% | SR leukemia 8.46% | RPMI-8226 leukemia 8.67% | OVCAR-8 ovarian -17.5%
inactive: SK-MEL-2 melanoma 109% | EKVX NSCLC 94.5% | SN12C renal 83% | UO-31 renal 90.6% | TK-10 renal 115% | ACHN renal 74.8% | CAKI-1 renal 30.9% | A498 renal 91.6% | CCRF-CEM leukemia 21.7% | OVCAR-4 ovarian 59.1% | SK-OV-3 ovarian 84.1% | IGROV1 ovarian 46.7% | OVCAR-3 ovarian 19.8% | HS 578T breast 94% | NCI/ADR-RES ovarian 91.4%

Cc1ccc(/C=C/C(=O)c2ccc(-n3cc(CN4CCN(c5cc6c(cc5F)c(=O)c(C(=O)O)cn6C5CC5)CC4)nn3)cc2)cc1
inactive: SK-MEL-2 melanoma 95.5% | EKVX NSCLC 96% | SN12C renal 67.7% | UO-31 renal 61.8% | TK-10 renal 104% | ACHN renal 89.8% | CAKI-1 renal 69.8% | A498 renal 64.5% | CCRF-CEM leukemia 84.3% | MOLT-4 leukemia 86% | SR leukemia 63.2% | RPMI-8226 leukemia 44.3% | OVCAR-8 ovarian 62.5% | OVCAR-5 ovarian 109% | SK-OV-3 ovarian 84.7% | OVCAR-3 ovarian 96% | HS 578T breast 80.5% | NCI/ADR-RES ovarian 103%

CCOC(=O)C1=C(C)C(Cl)=N/C1=C\c1[nH]c(Cl)c(C)c1C(=O)OCC
inactive: SK-MEL-2 melanoma 109% | EKVX NSCLC 99.5% | SN12C renal 100% | UO-31 renal 86.5% | TK-10 renal 109% | ACHN renal 107% | CAKI-1 renal 94.5% | A498 renal 104% | CCRF-CEM leukemia 51.9% | MOLT-4 leukemia 80.3% | SR leukemia 86.3% | RPMI-8226 leukemia 65.1% | OVCAR-8 ovarian 99.1% | OVCAR-4 ovarian 95.4% | SK-OV-3 ovarian 81.8% | IGROV1 ovarian 112% | OVCAR-3 ovarian 116% | HS 578T breast 103% | NCI/ADR-RES ovarian 104%

CCOC(=O)c1cnc2c(N=Nc3ccc(OC)cc3)c(N)nn2c1N
inactive: SK-MEL-2 melanoma 102% | EKVX NSCLC 103% | SN12C renal 95.2% | UO-31 renal 94.2% | TK-10 renal 104% | ACHN renal 109% | CAKI-1 renal 96.6% | A498 renal 92.5% | CCRF-CEM leukemia 103% | MOLT-4 leukemia 88% | SR leukemia 112% | RPMI-8226 leukemia 104% | OVCAR-8 ovarian 102% | OVCAR-4 ovarian 111% | SK-OV-3 ovarian 108% | IGROV1 ovarian 93.7% | OVCAR-3 ovarian 113% | HS 578T breast 104% | NCI/ADR-RES ovarian 98.9%

COc1cc(OC)c(C(=O)C(CN(C)C)CN(C)C)cc1OC
active: TK-10 renal -79.2% | ACHN renal -87.6% | CCRF-CEM leukemia -58.1% | MOLT-4 leukemia -39.8% | SR leukemia -49.3% | RPMI-8226 leukemia -18.1% | OVCAR-3 ovarian 1.07%
inactive: SK-MEL-2 melanoma 105% | EKVX NSCLC 20.3% | SN12C renal 107% | UO-31 renal 10.4% | CAKI-1 renal 20.3% | A498 renal 113% | OVCAR-8 ovarian 104% | OVCAR-4 ovarian 54.1% | SK-OV-3 ovarian 85.1% | IGROV1 ovarian 109% | HS 578T breast 108% | NCI/ADR-RES ovarian 94.3%

Cc1c(CC(=S)N2CCOCC2)nnn1-c1cccc(C(F)(F)F)c1
inactive: SK-MEL-2 melanoma 111% | EKVX NSCLC 104% | SN12C renal 103% | UO-31 renal 82.9% | TK-10 renal 104% | ACHN renal 106% | CAKI-1 renal 93.2% | A498 renal 102% | CCRF-CEM leukemia 103% | MOLT-4 leukemia 102% | SR leukemia 105% | RPMI-8226 leukemia 103% | OVCAR-8 ovarian 104% | OVCAR-4 ovarian 103% | SK-OV-3 ovarian 108% | IGROV1 ovarian 104% | OVCAR-3 ovarian 110% | HS 578T breast 99.9% | NCI/ADR-RES ovarian 105%

O=C(O)/C=C/C(=O)Nc1cccc(Cn2nnc3cc(Cl)c(Cl)cc32)c1
inactive: SK-MEL-2 melanoma 114% | EKVX NSCLC 94.3% | SN12C renal 104% | UO-31 renal 79.5% | TK-10 renal 124% | ACHN renal 97.1% | CAKI-1 renal 95% | A498 renal 108% | CCRF-CEM leukemia 99.4% | MOLT-4 leukemia 97.1% | SR leukemia 93.8% | RPMI-8226 leukemia 104% | OVCAR-8 ovarian 99.6% | OVCAR-4 ovarian 108% | SK-OV-3 ovarian 90.1% | IGROV1 ovarian 94.1% | OVCAR-3 ovarian 101% | HS 578T breast 88% | NCI/ADR-RES ovarian 106%

CN1C(=O)/C(=C2\SC(=Nc3ccccc3)N(Nc3ccccc3)C2=O)c2ccccc21
inactive: SK-MEL-2 melanoma 108% | EKVX NSCLC 101% | SN12C renal 97.8% | UO-31 renal 61.4% | TK-10 renal 148% | ACHN renal 95.3% | CAKI-1 renal 74.2% | A498 renal 103% | CCRF-CEM leukemia 103% | MOLT-4 leukemia 101% | SR leukemia 117% | RPMI-8226 leukemia 106% | OVCAR-8 ovarian 102% | OVCAR-5 ovarian 104% | SK-OV-3 ovarian 98% | IGROV1 ovarian 79.5% | OVCAR-3 ovarian 110% | HS 578T breast 107% | NCI/ADR-RES ovarian 102%

C[C@H](C(=O)N(CCc1ccc(Cl)c(Cl)c1)Cc1cncs1)[C@@H]1CC[C@H](C[C@H](C)n2cc(CN3CCC(c4ccc(Cl)cc4)CC3)nn2)O1
active: MOLT-4 leukemia -70% | SR leukemia -44.7%
inactive: SK-MEL-2 melanoma 106% | EKVX NSCLC 95.4% | SN12C renal 97.5% | UO-31 renal 82.2% | TK-10 renal 104% | ACHN renal 102% | CAKI-1 renal 87.9% | A498 renal 108% | CCRF-CEM leukemia 94.3% | RPMI-8226 leukemia 91.7% | OVCAR-8 ovarian 91% | OVCAR-4 ovarian 92.6% | SK-OV-3 ovarian 103% | IGROV1 ovarian 101% | HS 578T breast 98.7% | NCI/ADR-RES ovarian 105%

Cc1c(CN)cc(-c2ccc(Cl)cc2)n1-c1ccccc1
inactive: SK-MEL-2 melanoma 90.2% | EKVX NSCLC 82.6% | SN12C renal 87.6% | UO-31 renal 59.2% | TK-10 renal 66.3% | ACHN renal 74.7% | CAKI-1 renal 40.7% | CCRF-CEM leukemia 81.7% | MOLT-4 leukemia 82.3% | SR leukemia 77.5% | RPMI-8226 leukemia 66.7% | OVCAR-8 ovarian 74.8% | OVCAR-5 ovarian 80.9% | SK-OV-3 ovarian 85.4% | IGROV1 ovarian 48.1% | OVCAR-3 ovarian 106% | HS 578T breast 87.9% | NCI/ADR-RES ovarian 88.1%
active: A498 renal -7.73%

O=C(O)[C@@H](Cc1ccc2ccccc2c1)NC(=O)n1c2ccccc2c2ccccc21
active: A498 renal 9.24% | RPMI-8226 leukemia 9.9% | OVCAR-3 ovarian 6% | NCI/ADR-RES ovarian 7.01%
inactive: SK-MEL-2 melanoma 33.3% | EKVX NSCLC 47.9% | SN12C renal 34.1% | UO-31 renal 38.9% | TK-10 renal 58.1% | ACHN renal 48.8% | CAKI-1 renal 30.5% | CCRF-CEM leukemia 13% | MOLT-4 leukemia 24.5% | SR leukemia 25.7% | OVCAR-8 ovarian 21.2% | OVCAR-5 ovarian 37.6% | SK-OV-3 ovarian 39.7% | IGROV1 ovarian 29.6% | HS 578T breast 17.4%

Fc1ccc2[nH]cc(-c3nc(-c4c[nH]c5ccncc45)cs3)c2c1
active: SK-MEL-2 melanoma -49.9% | EKVX NSCLC -45.7% | SN12C renal -49.8% | UO-31 renal -69.9% | TK-10 renal -37.4% | ACHN renal -78.2% | CAKI-1 renal -17.4% | CCRF-CEM leukemia -19.2% | MOLT-4 leukemia -32.6% | SR leukemia -6.91% | RPMI-8226 leukemia -24.2% | OVCAR-8 ovarian -41.5% | IGROV1 ovarian -43.2% | OVCAR-3 ovarian -74.3% | HS 578T breast -38.3%
inactive: A498 renal 62.1% | OVCAR-5 ovarian 24.3% | NCI/ADR-RES ovarian 16.9%

O=C(CSc1nnc(-c2cc(-c3ccccc3)nc3ccccc23)n1-c1ccccc1)Nc1ccc(C(=O)/C=C/c2ccc(Cl)cc2)cc1
inactive: SK-MEL-2 melanoma 112% | EKVX NSCLC 88.5% | SN12C renal 85.1% | UO-31 renal 84.4% | TK-10 renal 110% | ACHN renal 87.1% | CAKI-1 renal 81.5% | A498 renal 81.5% | CCRF-CEM leukemia 72.2% | MOLT-4 leukemia 68.6% | SR leukemia 80.2% | RPMI-8226 leukemia 66.6% | OVCAR-8 ovarian 93.1% | OVCAR-4 ovarian 91.6% | SK-OV-3 ovarian 94.2% | IGROV1 ovarian 108% | OVCAR-3 ovarian 97.2% | HS 578T breast 89.1% | NCI/ADR-RES ovarian 95.3%
